# According to PubChem BioAssay AID651812 (National Center for Advancing Translational Sciences (NCATS), 2012):
# Hit rate of the full screen: of about 2,100 compounds, about 650 (31%) were called active. Roughly 16% stayed inconclusive and do not appear here. The call rests on the fitted dose curve; in most records, active means well fitted inhibition curve with a large enough effect; inconclusive means small, poorly fitted or top-dose-only effect; inactive means flat fitted curve, though single readings scatter. This is one part of the list.
# Assay: qHTS for inhibitors of Vif-A3G interactions: Cherry picks; further: nearly all actives have a fitted effect of over 80% in size; on activity, negative = fluorescence increase: % of control where 0% means no effect
# Details: HeLa A3G-eYFP + Vif (tagged APOBEC3G with the HIV-1 protein that degrades it), 24 h; Potency: eYFP fluorescence increase; series mostly up to 36.9 µM; activity, negative = fluorescence increase: at the top concentration
# Procedure, shortened: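 HeLa cells stably expressing A3G-eYFP and Vif, cultured overnight then exposed to compounds at several concentrations for 24 hours at 37 C, 5% CO2; cellular yellow fluorescence (488 nm ex, 500-530 nm em) imaged on Acumen, MG132 positive control.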
# Potency means the concentration at half of the fitted maximal effect.
Structure (SMILES),"activity, negative = fluorescence increase",Potency
Cc1cc2nc(SCCOC(=O)Nc3cccc(Cl)c3)nc(C)c2cc1C,4.01% [at 46.1 µM] (inactive),–
COc1cc(C(=O)N/N=C/c2ccccn2)cc(OC)c1OC,-9.13% (inactive),–
Cc1cc(/C=C/c2ccnc3ccccc23)ccc1N(C)C,–,20.6 µM (active)
O=C(c1ccccn1)C1CCCN(Cc2cn[nH]c2-c2cc3ccccc3o2)C1 (stereo not drawn),-0.654% (inactive),–
COc1ccc(/C=c2\s/c(=C/C(=O)c3ccc(C)cc3)[nH]c2=O)c(OC)c1,–,20.6 µM (active)
CC1=CN2C(=N)/C(=C/c3ccc([N+](=O)[O-])o3)C(=O)N=C2S1,–,9.94 µM (active)
CC[n+]1c(/C=C/Nc2ccccc2)oc2ccc(OC)cc21,–,20.6 µM (active)
COc1ccccc1NC(=O)c1oc2ccccc2c1NC(=O)c1cccc(OC)c1OC,-11.2% [at 46.1 µM] (inactive),–
Cc1ccc(C)c(N2CCN(C(=O)c3cccn4c(=O)c5sccc5nc34)CC2)c1,-13.2% (inactive),–
C/C(=N/NC(N)=S)c1ccc(Br)s1,4.29% [at 46.1 µM] (inactive),–
N#CCC(=O)N/N=C/c1ccc(N2N=C(c3ccccc3)CC2c2ccccc2)cc1 (stereo not drawn),–,20.6 µM (active)
O=C(N/N=C/c1ccsc1)c1cc(-c2cccs2)nc2ccccc12,-2.5% (inactive),–
COc1ccc(N=c2oc3ccc(OC)cc3cc2-c2nc3ccccc3[nH]2)cc1,-6.38% (inactive),–
O=C(CN1c2cccc3cccc(c23)S1(=O)=O)Nc1ccc(S(=O)(=O)N2CCOCC2)cc1,-4.13% [at 46.1 µM] (inactive),–
O=C(NCc1ccccc1)c1cccc2c1C(=O)c1ccc(/C=C/c3ccccc3)cc1S2(=O)=O,–,18.4 µM (active)
CCOC(=O)c1c(-c2ccc(OC)cc2)csc1/N=C/C1C(=O)CCCC1=O,3.35% [at 46.1 µM] (inactive),–
COc1cc(-c2noc(C)c2C#Cc2ccc(N)cc2)cc(OC)c1OC,-3.97% (inactive),–
C=CCSc1nc2ccccc2n1C(=O)/C=C/c1cc(OC)c(OC)c(OC)c1,2.28% (inactive),–
CCCOc1ccc(N)cc1N,-3.69% [at 46.1 µM] (inactive),–
N#C/C(=C/c1ccc2c(c1)OCO2)C(=O)Nc1ccc(O)cc1,-6.9% (inactive),–
O=C(N/N=C/c1ccc2c(c1)OCO2)c1cc(-c2ccco2)nc2ccccc12,-4.33% (inactive),–
COC(=O)c1sc2cc([N+](=O)[O-])cc(SCC(C)C)c2c1N,–,16.4 µM (active)
COC(=O)Cn1c(C)c(/C=C/c2cc[n+](C)cc2)c2ccccc21,–,13 µM (active)
C=CCN=c1scc(-c2ccc(F)cc2)n1/N=C/c1ccccn1,4.34% [at 46.1 µM] (inactive),–
Cc1ccc2[nH]c3c(c2c1)CCCC3NC(=O)CCl (stereo not drawn),0.871% (inactive),–
O=c1c2ccccc2sc2ccc(NCCCN3CCOCC3)cc12,–,18.4 µM (active)

Structure (SMILES),"activity, negative = fluorescence increase",Potency
Cc1nc2cc(NC(=O)CSc3nc4c(C)cccc4cc3C#N)ccc2s1,–,13 µM (active)
CC1(C(=O)NCc2ccc(F)c(F)c2)Cc2c(-c3cccc(C(N)=O)c3)ccnc2O1 (stereo not drawn),-4.8% (inactive),–
Cc1c(C(=O)C(=O)N2CCCc3ccccc32)c2ccccc2n1C,-1.01% (inactive),–
Cc1c(/C=N\NC(=O)c2cc3ccccc3o2)c2ccccc2n1C,-6.08% (inactive),–
O=c1cc(-c2ccccc2)[nH]c2ccccc12,-0.648% (inactive),–
CC(C)(C)c1ccc(Cn2c(=O)cnc3ccccc32)cc1,13.5% [at 46.1 µM] (inactive),–
Cc1cc(-n2c(C)cc(C(=O)CCl)c2C)no1,-5.58% (inactive),–
CCCn1c(C2CCCN2c2nc(-c3cccc(Br)c3)cs2)nc2ccccc21 (stereo not drawn),3.02% [at 46.1 µM] (inactive),–
COc1ccc(COc2cc(-c3cccc(OC)c3)nc3ccc(NC(=O)C(C)C)cc23)cc1,-2.87% (inactive),–
CCOC(=O)N1CCc2c(sc3c2C(=O)NC(c2ccc(N(C)C)cc2)N3)C1 (stereo not drawn),–,20.6 µM (active)
CC(=O)Nc1sc(C)c(C)c1C(=O)OCC(=O)Nc1ccccc1,–,20.6 µM (active)
Cc1cc(/C=C2\SC(=Nc3ccccc3)NC2=O)c(C)n1-c1ccc(S(N)(=O)=O)cc1,-12.8% (inactive),–
Cc1ccc(/C=N/NC(=O)c2nc3nc(C)cc(C)n3n2)cc1,11.1% [at 46.1 µM] (inactive),–
Cc1sc2ncnc(N=Nc3c(O)[nH]c4ccccc34)c2c1C,–,16.4 µM (active)
Cc1nc2c3cc(F)ccc3n(Cc3ccccc3)c2s1,-4.45% (inactive),–
Cc1c(C(=O)Nc2cccnc2)oc2ccc(Br)cc12,-3.28% (inactive),–
COc1ccc2nc3ccccc3nc2c1NC(=O)c1ccc(Br)cc1,–,14.6 µM (active)
Oc1ccc(C=NNC(=S)Nc2ccc(F)cc2)c(O)c1,-14.8% [at 46.1 µM] (inactive),–
Cc1ccc(C(=O)Nc2sc(Cc3ccc4c(c3)OCO4)c(C)c2C(N)=O)cc1,-26.3% [at 46.1 µM] (inactive),–
CCOC(=O)c1sc2cc([N+](=O)[O-])cc(SCC(C)C)c2c1N,–,2.91 µM (active)
O=C(Nc1ccc(N2CCOCC2)cc1)c1cccc2ccccc12,-3.81% (inactive),–
CCCCn1c(N)c(N(CC(C)C)C(=O)Cc2ccc(S(=O)(=O)N3CCOCC3)s2)c(=O)[nH]c1=O,–,18.4 µM (active)
N#C/C(=C\c1ccc(-c2ccc(F)cc2F)o1)c1nc2ccccc2[nH]1,–,20.6 µM (active)
COc1cc(C(=O)Nc2ccc(C)cc2)c2ccccc2n1,-24.2% (inactive),–
Cc1cc(C(F)(F)F)c2c(N)c(C(=O)Nc3cc(C)on3)sc2n1,–,8.2 µM (active)
N#Cc1c(C(F)(F)F)cc(-c2ccccc2)nc1SCc1nc(N)nc(N2CCOCC2)n1,–,8.2 µM (active)

Structure (SMILES),"activity, negative = fluorescence increase",Potency
CCc1nnc(NC(=O)CSc2nnc(-c3ccccc3O)n2-c2ccc(C)cc2C)s1,-6.03% (inactive),–
O=[N+]([O-])/C=C\c1ccc(N2CCCC2)c(F)c1,-7.46% [at 46.1 µM] (inactive),–
CC(C)(C)C(=O)c1sc2nc(-c3cccs3)cc(C(F)(F)F)c2c1N,–,1.3 µM (active)
COc1ccc(C)cc1NCc1cc(=O)oc2cc(-c3ccccc3)c(O)cc12,-4.47% (inactive),–
COc1ccccc1OCC(=O)N/N=C/C=C/c1ccc([N+](=O)[O-])o1,–,16.4 µM (active)
CN(C)C(=O)c1cccc(-c2cnc3c(NC=O)cc(-c4ccccc4F)cn23)c1,-11.7% (inactive),–
CN1C(=S)N(c2cccnc2)C(=O)/C1=C\c1ccc(N(C)C)cc1,–,15.8 µM (active)
CCOCCCNC(=O)/C(C#N)=C/c1ccc([N+](=O)[O-])o1,–,20.6 µM (active)
Cn1c(N)c(-c2ccccc2)c2ccc([N+](=O)[O-])cc2c1=O,–,15.8 µM (active)
COc1ccc2nc(SCC(C)=O)c(C#N)cc2c1,–,3.26 µM (active)
Cc1ccc(NC(=O)Cc2ccc(-n3cccc3)cc2)c(C)c1,7.11% [at 46.1 µM] (inactive),–
Cc1cccc2cc3c(N)c(C(=O)Nc4ccc(N5CCOCC5)cc4)sc3nc12,–,14 µM (active)
C=CCSc1nc2sc3c(c2c(=O)n1CC)CCC3,1.48% [at 46.1 µM] (inactive),–
CCS(=O)(=O)c1nn2c(N)c(/C=C3/C=CC(=O)C(OC)=C3)c(=O)nc2s1,13.5% [at 46.1 µM] (inactive),–
Cc1c(C)n(Cc2ccccc2)c2ccc(C(=O)NCc3ccco3)cc12,-7.76% [at 46.1 µM] (inactive),–
COc1ccc(-c2nc3c4ccccc4ccn3c2Cc2ccsc2)cc1OC,3.28% (inactive),–
COc1cc(N2CCCC2)c(OC)cc1/C=C(/C#N)c1ccc(F)cc1,–,18.4 µM (active)
CCOC(=O)c1c(Nc2ccc(Cl)cc2)sc(/C=C2\C=Nc3ccccc32)c1O,–,13 µM (active)
COc1cc(/C=C2\SC(=Nc3cccnc3)NC2=O)cc(OC)c1OC,-29.3% [at 46.1 µM] (inactive),–
Cc1[nH][nH]c(=O)c1C(c1c(C)[nH][nH]c1=O)c1cn(Cc2ccccc2Cl)c2ccccc12,-10.2% (inactive),–
COc1ccccc1C(=O)Nc1ccc2c(c1)CN(C(=O)CSC)CC2,-0.589% (inactive),–
O=C(OC12CC3CC(CC(C3)C1)C2)c1ccc(NCc2cc(O)ccc2O)cc1,1.32% [at 46.1 µM] (inactive),–
CCN1C(=O)/C(=C/c2ccc(N3CCCC3)cc2)NC1=S,–,10.3 µM (active)
N#C/C(=C\c1cccnc1)c1nc2ccccc2[nH]1,-5.97% (inactive),–
CCOc1ccccc1C1CC(c2cccs2)=NN1S(C)(=O)=O (stereo not drawn),–,13 µM (active)
Cc1cc(NC(=O)CSc2nc3c(C)cccc3cc2C#N)no1,–,20.6 µM (active)

Structure (SMILES),"activity, negative = fluorescence increase",Potency
COc1ccc(-c2cc(-c3cccs3)nc3sc(C#N)c(N)c23)cc1,–,16.4 µM (active)
CC(C)NC(=S)N/N=C1\CCCCc2ccccc21,10.1% [at 46.1 µM] (inactive),–
CC(C)CCNC(=O)c1ccc2c(c1)NC(=O)C(CS(=O)(=O)Cc1cccc(Br)c1)N2 (stereo not drawn),4.76% [at 46.1 µM] (inactive),–
COc1cc(/C=C(\C#N)c2nc3ccc(C)cc3[nH]2)ccc1OC(C)C,–,20.6 µM (active)
COC(=O)/C(=C\Nc1ccc(Cl)cc1Cl)NC(=O)c1ccc(OC)cc1,-2.72% (inactive),–
CCCn1nnc(NC(=S)NC(=O)c2ccccc2OC)n1,13.5% [at 46.1 µM] (inactive),–
C=C1C(=O)O[C@H]2C1CC[C@@](C)(O)C13C=CC(C)(C21)C1(C3)C(=O)O[C@@H]2C3C(C)=CCC3[C@](C)(O)C[C@H](OC(C)=O)C21 (stereo partly drawn),-9.27% (inactive),–
CN(C)c1ccc(/C=C2\SC(N3CCCCC3)=NC2=O)cc1,–,23.1 µM (active)
COC(=O)c1sccc1S(=O)(=O)N(CC(=O)Nc1cc(F)ccc1F)c1ccc(C)c(C)c1,2% [at 46.1 µM] (inactive),–
Cn1ncc(N=Cc2c(O)ccc3ccccc23)c1C(=O)Nc1cccc(Cl)c1,–,11.6 µM (active)
COC(=O)c1c(-c2ccccc2Cl)noc1/C=C/N(C)C,0.705% (inactive),–
CCOc1ccc(N/C=C/C(=O)c2cc(OC)c(OC)c(OC)c2)cc1,-4.87% (inactive),–
COc1cccc(C2=CC(c3cc(Br)ccc3F)n3nnnc3N2)c1 (stereo not drawn),-2.71% [at 46.1 µM] (inactive),–
Cc1cc(C)c(C(=O)N(CCN(C)C)CC2CCCN(Cc3ccccc3F)C2)o1 (stereo not drawn),1.85% [at 46.1 µM] (inactive),–
CCOc1ccc(-n2nnnc2SCC(=O)c2ccccc2)cc1,-0.934% (inactive),–
Cc1cc(C)c(N2C(=O)CC(Sc3ccccc3N)C2=O)c(C)c1 (stereo not drawn),2.27% (inactive),–
C/C(CCc1ccc2c(c1)OCO2)=N\NC(=S)NC(C)C,-17.7% [at 46.1 µM] (inactive),–
O=C(CC1CC2CCC1C2)Nc1nc(-c2ccccn2)cs1 (stereo not drawn),7.15% [at 46.1 µM] (inactive),–
O=C(O)CSc1cc(NS(=O)(=O)c2cccc([N+](=O)[O-])c2)c2ccccc2c1O,1.69% (inactive),–
Cc1cccc2cc3c(N)c(C(=O)N4CCc5ccccc54)sc3nc12,–,8.2 µM (active)
COc1ccccc1/C=C/C=N/NC(=O)c1cc(-c2ccc(C)o2)[nH]n1,-6.92% (inactive),–
O=C(Nc1nc2ccccc2s1)c1ccc([N+](=O)[O-])o1,-9.27% (inactive),–
Cc1ccc(S(=O)(=O)Nc2cc(Cl)c(O)c3ncccc23)cc1,-0.848% (inactive),–
N#Cc1ccc(-c2ccco2)nc1SCc1ccccc1,-4.02% (inactive),–
COc1ccc2oc(=Nc3ccccc3)c(-c3nc4ccccc4[nH]3)cc2c1,-27.4% [at 46.1 µM] (inactive),–
